Data reported in PubChem BioAssay (NCATS).
Where “and” joins values, the source holds several entries; their conditions need not be identical. Identical values can stand only once. Results filed as inconclusive are left out. Calls of active or inactive are those of the source. Unless noted, calls follow the shape of the dose curve; as a rule, active = well fitted curve in the direction sought with a large enough effect; inconclusive = small, poorly fitted or top-dose-only effect, or another doubt; inactive = no such curve, though single readings can be large; an effect the other way counts as inactive or inconclusive.

Legend:
[1] = target: Voltage-gated inwardly rectifying potassium channel KCNH2 (Homo sapiens) (UniProt Q12809); test: qHTS Assay for Small Molecule Inhibitors of the Human hERG Channel Activity (AID 588834);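 also: top concentration of the series differs between compounds; % is scaled to controls: 0 for no effect and ±100 for the full control effect; lower thallium flux fluorescence means stronger hERG block; nearly all actives have a fitted effect of over 50% in size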
How it was run: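 U2OS cells BacMam-transduced with hERG, 2000 cells/well, compound ~10 min at 37 °C before stimulation buffer. FluxOR thallium flux fluorescence read kinetically on FDSS; decrease indicates block; AC50 from Hill fits.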

[2] = qHTS assay for small molecule agonists of the antioxidant response element (ARE) signaling pathway (AID 651741; active = well fitted activation curve with a large enough effect in the signal ratio; the % refers to the signal ratio; also: % of control where 0% means no effect)
How it was run: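 Seeding 2,000 ARE-bla HepG2 cells per well preceded a 5 h incubation at 37 C/5% CO2 and a 16 h compound exposure at 37 C. Beta-lactamase reporter activity was then quantified by fluorescence after 2 h with LiveBLAzer B/G FRET substrate.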

[3] = qHTS assay for small molecule activators of the nuclear factor-kappa B (NF-kB) signaling pathway (AID 651749; active = well fitted activation curve with a large enough effect in the signal ratio; the % refers to the signal ratio; also: series mostly up to about 77 µM; % of control where 0% means no effect); conditions: NF-kB-bla ME-180 cells, beta-lactamase FRET ratio, 16 h; activation: hits give high values
How it was run: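 Stably transfected ME-180 line; NF-kB response element upstream of beta-lactamase. Treatment: compound or DMSO, 16 hr. Detection: fluorescent FRET substrate.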

[4] = qHTS assay for small molecule disruptors of the mitochondrial membrane potential - 5 hr assay (AID 651755; calls by dose curve; also: % is scaled to controls: 0 for no effect and ±100 for the full control effect; nearly all actives have a fitted effect of over 40% in size)
How it was run: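 HepG2, 2,000 cells/well, overnight attach; cpd or DMSO 5 hr, 37C/5% CO2; Mito-MPS 30 min 37C; fluor 490/535 + 540/590 nm.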

[5] = target: Tumor necrosis factor (Homo sapiens) (UniProt P01375); test: qHTS assay to identify small molecules that stimulate Tumor Necrosis Factor-alpha (TNF-alpha) secretion (AID 651757; active = well fitted curve in the direction sought with a large enough effect in the signal ratio; the % refers to the signal ratio; also: 0% is about no effect)
How it was run: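 THP-1 cells were exposed to compounds for 17 hrs at 37 C, after which secreted TNF-alpha was measured by homogeneous HTRF (TR-FRET) using cryptate- and XL665-labeled anti-TNF-alpha antibodies, read after 3 hr at room temperature.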

[6] = qHTS assay to identify small molecules that stimulate interleukin-8 (IL-8) secretion (AID 651758; active = well fitted activation curve with a large enough effect in the signal ratio; the % refers to the signal ratio; also: 0% is about no effect)
How it was run: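 Secreted IL-8 measured by TR-FRET sandwich (cryptate and XL665 antibodies) from THP-1 cells exposed to compound overnight (16 hrs, 37 C).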

[7] = qHTS assay for environmental chemicals that activate the Aryl hydrocarbon Receptor (AhR) signaling pathway (AID 651777); conditions: 1A2-DRE human hepatoma cells, luciferase, 24 h; activation: hits give high values; also: % of control where 0% means no effect; nearly all actives have a fitted effect of over 15% in size
How it was run: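 Stable CYP1A2 promoter/DRE-luciferase human hepatoma line treated 24 hr; One-Glo luminescence, 30 min RT.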

[8] = target: Peroxisome proliferator-activated receptor alpha (Homo sapiens) (UniProt Q07869); test: qHTS assay for small molecule agonists of the peroxisome proliferator-activated receptor alpha (PPARalpha) signaling pathway (AID 651778); conditions: PathHunter PPARalpha complementation, chemiluminescence, 6 h; hits give high values; also: % of control where 0% means no effect
How it was run: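 Chemiluminescence from complemented enzyme reported PPARalpha activation in cells after 6 hr of compound treatment at 37 C. The detection reagent was incubated for 60 min at room temperature, and compounds were scored as agonists.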

[9] = target: Nuclear receptor ROR-gamma (Homo sapiens) (UniProt P51449); test: qHTS assay for small molecule antagonists of the retinoid-related orphan receptor gamma (ROR-gamma) signaling pathway (AID 651802); also: series mostly up to about 92 µM; % is scaled to controls: 0 for no effect and ±100 for the full control effect; nearly all actives have a fitted effect of over 60% in size
How it was run: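 CHO cells carrying TET-inducible ROR-gamma and an ROR response element–luciferase reporter were exposed to compound, then induced with doxycycline. After 16hr at 37C, luminescence was read; lower signal indicates antagonism.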

[10] = qHTS assay for small molecule agonists of the antioxidant response element (ARE) signaling pathway measured by Nrf2-dependant transcriptional activity (AID 720636; active = well fitted curve in the direction sought with a large enough effect in the repeat runs; an effect the other way counts as inactive or inconclusive;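 also: HepG2 cells with an ARE-driven luciferase reporter; % of control where 0% means no effect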)
How it was run: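 Reporter gene assay, HepG2 ARE-luc: 16 hr compound, 37 C, 5% CO2; read-out luciferase luminescence.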

[11] = qHTS assay for small molecule antagonists of the retinoid-related orphan receptor gamma (ROR-gamma) signaling pathway - cell viability counter screen (AID 720652; active = well fitted curve in the direction sought with a large enough effect in the repeat runs; an effect the other way counts as inactive or inconclusive;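 also: series mostly up to about 92 µM; compound exposure lasted 16 hr before ATP read; % is scaled to controls: 0 for no effect and ±100 for the full control effect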)
How it was run: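 Counter screen in CHO cells carrying TET-inducible ROR-gamma and an ROR response element-luciferase reporter; cells plated 5 hr, compound pinned, doxycycline added, then 16 hr at 37 C. Viability read as intracellular ATP by CellTiter-Glo luminescence.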

[12] = qHTS assay for small molecule agonists of the antioxidant response element (ARE) signaling pathway measured by Nrf2-dependant transcriptional activity - cell viability counter screen (AID 720653; active = well fitted curve in the direction sought with a large enough effect in the repeat runs; an effect the other way counts as inactive or inconclusive; also: % is scaled to controls: 0 for no effect and ±100 for the full control effect); conditions: ARE-bla HepG2 viability, CellTiter-Glo ATP luminescence, 16 h; hits give low values
How it was run: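 Cytotoxicity counter screen: intracellular ATP quantified by CellTiter-Glo luminescence in the same ARE-bla HepG2 plates, after 16 h compound exposure and a 2 h beta-lactamase substrate step.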

[13] = qHTS assay for cell viability of HEK293 cells (AID 743288); conditions: ATP luminescence (CellTiter-Glo), 18 h; max response: hits give low values; also: % is scaled to controls: 0 for no effect and ±100 for the full control effect; nearly all actives have a fitted effect of over 50% in size
How it was run: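 Parental HEK293 cells, 2,000 per well, preincubated at least 5 h at 37 C, then exposed to compounds in DMSO for 18 h at 37 C. Viability by CellTiter-Glo ATP luminescence after 30 min at room temperature.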

[14] = qHTS assay for cell viability of the p53RE-bla HCT-116 cell line (AID 743292); also: % is scaled to controls: 0 for no effect and ±100 for the full control effect; nearly all actives have a fitted effect of over 55% in size
How it was run: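 Readout: CellTiter-Glo luminescence after 30 min RT. Treatment: compounds in DMSO, 16 h, 37 C. Cells: CellSensor p53RE-bla HCT-116, 4,000/well, preincubated 5 h.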

[15] = target: Rap guanine nucleotide exchange factor 3 (Homo sapiens) (UniProt O95398); test: Confirmatory qHTS for antagonist of cAMP-regulated guanine nucleotide exchange factor 3 (EPAC1) (AID 1645880);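 also: plate controls were DMSO only for no effect and full effect of the ATA control for full effect; nearly all actives have a fitted effect of over 55% in size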
How it was run: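 Nucleotide exchange uses 100 nM EPAC1, 250 nM RAP1B-BODIPY-GDP and 50 uM GDP, with compounds in a concentration-titration series. After 5 min at room temperature, fluorescence (480 nm ex/540 nm em) is read every 5 min for 30 min. Data are normalized to control ATA and DMSO.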

[16] = target: Rap guanine nucleotide exchange factor 3 (Homo sapiens) (UniProt O95398); test: Confirmatory qHTS for agonist of cAMP-regulated guanine nucleotide exchange factor 3 (EPAC1) (AID 1645881);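 also: EPAC1 catalysed release of BODIPY-GDP from Rap1B seen as fluorescence loss; 100% = effect of cAMP agonist control; nearly all actives have a fitted effect of over 75% in size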
[17] = target: Rap guanine nucleotide exchange factor 4 (Homo sapiens) (UniProt Q8WZA2); test: Confirmatory qHTS for agonist of cAMP-regulated guanine nucleotide exchange factor 4 (EPAC2) (AID 1645884);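 also: nucleotide exchange releases bodipy-GDP from Rap1 and this lowers its fluorescence; % is scaled to controls: 0 for no effect and ±100 for the full control effect; nearly all actives have a fitted effect of over 65% in size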
[18] = target: Rap guanine nucleotide exchange factor 4 (Homo sapiens) (UniProt Q8WZA2); test: Confirmatory qHTS for antagonist of cAMP-regulated guanine nucleotide exchange factor 4 (EPAC2) (AID 1645885); also: % is scaled to controls: 0 for no effect and ±100 for the full control effect; nearly all actives have a fitted effect of over 25% in size
[19] = target: Rap guanine nucleotide exchange factor 3 (Homo sapiens) (UniProt O95398); test: Counterscreen qHTS for antagonist of cAMP-regulated guanine nucleotide exchange factor 3 (EPAC1) (AID 1645888);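 also: fluorescence loss as bound BODIPY-GDP is released from Rap1B; % of control where 0% means no effect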
How it was run: (§1)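 Rap1B-BODIPY-GDP 250 nM + GDP 50 uM; cpds 7-pt, final 9.74 nM–152 uM (activator mode) or from 7.32 nM upwards (inhibitor mode); RT; FI 480/540 nm at 5 and 30 min, then ± cAMP, reread.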

[20] = target: Rap guanine nucleotide exchange factor 3 (Homo sapiens) (UniProt O95398); test: Counterscreen qHTS for agonist of cAMP-regulated guanine nucleotide exchange factor 3 (EPAC1) (AID 1645889); also: % of control where 0% means no effect; nearly all actives have a fitted effect of over 40% in size
How it was run: as §1

[21] = target: Nuclear receptor subfamily 1 group I member 2 (Rattus norvegicus) (UniProt Q9R1A7); test: qHTS assay for small molecule activators of the rat pregnane X receptor (rPXR) signaling pathway (AID 651751; call rule not given here; also: 0% is about no effect); conditions: rPXR reporter cells, luciferase (One-Glo), 24 h
[22] = qHTS assay for small molecule activators of the human pregnane X receptor (PXR) signaling pathway (AID 720659; call rule not given here; also: 0% is about no effect)

Sequence of Rap guanine nucleotide exchange factor 3 (Homo sapiens) (O95398 whole entry, looked up): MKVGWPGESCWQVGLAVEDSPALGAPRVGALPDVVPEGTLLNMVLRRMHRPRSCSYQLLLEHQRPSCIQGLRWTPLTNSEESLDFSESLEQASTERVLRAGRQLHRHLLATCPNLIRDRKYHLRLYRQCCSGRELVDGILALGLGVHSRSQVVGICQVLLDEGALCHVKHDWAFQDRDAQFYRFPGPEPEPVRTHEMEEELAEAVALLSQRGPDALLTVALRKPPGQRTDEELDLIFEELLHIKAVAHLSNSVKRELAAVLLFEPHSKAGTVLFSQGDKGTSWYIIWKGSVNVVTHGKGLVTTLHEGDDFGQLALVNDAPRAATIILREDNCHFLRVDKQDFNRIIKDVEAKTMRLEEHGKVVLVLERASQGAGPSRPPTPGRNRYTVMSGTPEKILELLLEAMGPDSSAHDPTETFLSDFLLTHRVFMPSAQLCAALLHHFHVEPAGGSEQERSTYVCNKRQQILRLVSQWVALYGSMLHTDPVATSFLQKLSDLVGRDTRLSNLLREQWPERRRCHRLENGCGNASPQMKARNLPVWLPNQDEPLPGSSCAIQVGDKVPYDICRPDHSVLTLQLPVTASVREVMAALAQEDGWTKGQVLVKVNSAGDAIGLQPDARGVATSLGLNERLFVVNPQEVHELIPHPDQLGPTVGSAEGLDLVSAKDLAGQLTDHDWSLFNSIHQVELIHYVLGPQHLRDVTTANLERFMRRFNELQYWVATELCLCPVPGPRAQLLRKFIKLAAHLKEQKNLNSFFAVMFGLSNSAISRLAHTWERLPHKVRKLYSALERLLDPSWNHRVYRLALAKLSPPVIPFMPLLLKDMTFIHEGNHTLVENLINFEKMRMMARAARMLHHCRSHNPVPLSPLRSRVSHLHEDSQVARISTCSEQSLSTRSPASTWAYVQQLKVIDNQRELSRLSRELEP
Sequence of Rap guanine nucleotide exchange factor 4 (Homo sapiens) (Q8WZA2 whole entry, looked up): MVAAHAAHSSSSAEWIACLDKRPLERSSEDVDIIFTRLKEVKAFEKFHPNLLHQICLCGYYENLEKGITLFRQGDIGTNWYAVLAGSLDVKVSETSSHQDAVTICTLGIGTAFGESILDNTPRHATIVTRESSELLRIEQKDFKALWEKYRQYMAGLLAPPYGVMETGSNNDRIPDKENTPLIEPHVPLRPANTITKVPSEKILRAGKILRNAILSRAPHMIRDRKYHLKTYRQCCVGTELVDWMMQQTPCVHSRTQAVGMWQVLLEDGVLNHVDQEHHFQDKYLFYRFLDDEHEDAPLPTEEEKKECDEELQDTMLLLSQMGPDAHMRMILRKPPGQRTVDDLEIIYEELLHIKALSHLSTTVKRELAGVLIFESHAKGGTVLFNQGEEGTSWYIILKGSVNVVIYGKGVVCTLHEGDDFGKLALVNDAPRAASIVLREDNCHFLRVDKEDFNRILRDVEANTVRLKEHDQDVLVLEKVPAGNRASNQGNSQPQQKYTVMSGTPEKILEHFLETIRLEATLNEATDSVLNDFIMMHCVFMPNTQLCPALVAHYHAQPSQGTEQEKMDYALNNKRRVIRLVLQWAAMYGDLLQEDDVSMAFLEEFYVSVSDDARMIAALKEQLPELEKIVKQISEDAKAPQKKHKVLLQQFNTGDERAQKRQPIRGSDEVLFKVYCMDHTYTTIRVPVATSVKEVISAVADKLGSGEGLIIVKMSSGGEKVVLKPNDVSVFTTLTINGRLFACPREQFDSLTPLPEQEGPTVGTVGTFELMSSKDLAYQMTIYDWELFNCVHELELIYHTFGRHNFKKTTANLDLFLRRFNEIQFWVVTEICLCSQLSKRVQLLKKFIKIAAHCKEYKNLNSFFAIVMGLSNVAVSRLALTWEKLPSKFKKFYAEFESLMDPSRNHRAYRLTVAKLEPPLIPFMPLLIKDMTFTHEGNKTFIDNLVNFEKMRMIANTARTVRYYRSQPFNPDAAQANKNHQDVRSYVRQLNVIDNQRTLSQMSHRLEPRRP
Sequence of Nuclear receptor subfamily 1 group I member 2 (Rattus norvegicus) (Q9R1A7 whole entry, looked up): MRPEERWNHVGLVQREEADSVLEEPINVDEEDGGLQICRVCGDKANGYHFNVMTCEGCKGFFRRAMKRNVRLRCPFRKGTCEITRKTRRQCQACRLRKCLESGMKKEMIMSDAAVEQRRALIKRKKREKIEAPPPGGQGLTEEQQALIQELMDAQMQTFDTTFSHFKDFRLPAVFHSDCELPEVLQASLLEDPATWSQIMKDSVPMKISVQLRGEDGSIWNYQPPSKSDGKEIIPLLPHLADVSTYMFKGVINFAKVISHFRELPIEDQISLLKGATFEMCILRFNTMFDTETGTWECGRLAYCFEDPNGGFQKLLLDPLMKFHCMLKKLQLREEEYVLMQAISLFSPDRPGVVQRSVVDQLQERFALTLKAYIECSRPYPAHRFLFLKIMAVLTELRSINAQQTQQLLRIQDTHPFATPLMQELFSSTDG
Sequence of Peroxisome proliferator-activated receptor alpha (Homo sapiens) (Q07869 whole entry, looked up): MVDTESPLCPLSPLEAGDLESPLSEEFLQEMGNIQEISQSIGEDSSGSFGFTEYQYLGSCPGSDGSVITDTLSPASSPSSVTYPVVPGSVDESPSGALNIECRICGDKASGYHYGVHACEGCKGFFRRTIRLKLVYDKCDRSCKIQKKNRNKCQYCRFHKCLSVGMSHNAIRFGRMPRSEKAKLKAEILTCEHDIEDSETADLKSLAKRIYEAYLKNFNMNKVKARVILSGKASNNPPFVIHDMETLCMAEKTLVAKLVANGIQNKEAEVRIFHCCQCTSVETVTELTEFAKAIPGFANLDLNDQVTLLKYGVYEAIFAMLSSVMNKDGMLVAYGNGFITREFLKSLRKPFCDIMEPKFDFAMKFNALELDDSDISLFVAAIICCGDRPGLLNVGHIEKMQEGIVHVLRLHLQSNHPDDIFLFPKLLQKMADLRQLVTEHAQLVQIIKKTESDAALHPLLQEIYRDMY
Sequence of Nuclear receptor ROR-gamma (Homo sapiens) (P51449 whole entry, looked up): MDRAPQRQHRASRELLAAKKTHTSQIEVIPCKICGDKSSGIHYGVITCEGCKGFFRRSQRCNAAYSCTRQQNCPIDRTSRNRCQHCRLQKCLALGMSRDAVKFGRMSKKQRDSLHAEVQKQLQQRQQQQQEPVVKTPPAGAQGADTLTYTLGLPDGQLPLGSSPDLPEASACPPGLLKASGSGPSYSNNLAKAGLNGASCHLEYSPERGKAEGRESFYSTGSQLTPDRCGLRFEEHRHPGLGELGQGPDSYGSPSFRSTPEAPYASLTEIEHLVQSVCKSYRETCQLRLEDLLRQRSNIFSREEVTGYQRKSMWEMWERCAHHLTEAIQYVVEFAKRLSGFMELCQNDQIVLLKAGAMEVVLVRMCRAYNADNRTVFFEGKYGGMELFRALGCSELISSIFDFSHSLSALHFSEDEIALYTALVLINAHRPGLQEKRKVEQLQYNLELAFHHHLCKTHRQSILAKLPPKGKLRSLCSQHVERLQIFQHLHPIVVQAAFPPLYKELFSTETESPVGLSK
Sequence of Tumor necrosis factor (Homo sapiens) (P01375 whole entry, looked up): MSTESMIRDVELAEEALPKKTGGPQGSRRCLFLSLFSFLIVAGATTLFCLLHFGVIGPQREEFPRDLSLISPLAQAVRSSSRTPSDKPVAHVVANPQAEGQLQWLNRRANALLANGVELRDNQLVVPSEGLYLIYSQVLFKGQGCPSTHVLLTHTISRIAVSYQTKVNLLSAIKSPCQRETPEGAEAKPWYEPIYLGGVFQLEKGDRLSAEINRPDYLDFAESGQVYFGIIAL
Sequence of Voltage-gated inwardly rectifying potassium channel KCNH2 (Homo sapiens) (Q12809 whole entry, looked up): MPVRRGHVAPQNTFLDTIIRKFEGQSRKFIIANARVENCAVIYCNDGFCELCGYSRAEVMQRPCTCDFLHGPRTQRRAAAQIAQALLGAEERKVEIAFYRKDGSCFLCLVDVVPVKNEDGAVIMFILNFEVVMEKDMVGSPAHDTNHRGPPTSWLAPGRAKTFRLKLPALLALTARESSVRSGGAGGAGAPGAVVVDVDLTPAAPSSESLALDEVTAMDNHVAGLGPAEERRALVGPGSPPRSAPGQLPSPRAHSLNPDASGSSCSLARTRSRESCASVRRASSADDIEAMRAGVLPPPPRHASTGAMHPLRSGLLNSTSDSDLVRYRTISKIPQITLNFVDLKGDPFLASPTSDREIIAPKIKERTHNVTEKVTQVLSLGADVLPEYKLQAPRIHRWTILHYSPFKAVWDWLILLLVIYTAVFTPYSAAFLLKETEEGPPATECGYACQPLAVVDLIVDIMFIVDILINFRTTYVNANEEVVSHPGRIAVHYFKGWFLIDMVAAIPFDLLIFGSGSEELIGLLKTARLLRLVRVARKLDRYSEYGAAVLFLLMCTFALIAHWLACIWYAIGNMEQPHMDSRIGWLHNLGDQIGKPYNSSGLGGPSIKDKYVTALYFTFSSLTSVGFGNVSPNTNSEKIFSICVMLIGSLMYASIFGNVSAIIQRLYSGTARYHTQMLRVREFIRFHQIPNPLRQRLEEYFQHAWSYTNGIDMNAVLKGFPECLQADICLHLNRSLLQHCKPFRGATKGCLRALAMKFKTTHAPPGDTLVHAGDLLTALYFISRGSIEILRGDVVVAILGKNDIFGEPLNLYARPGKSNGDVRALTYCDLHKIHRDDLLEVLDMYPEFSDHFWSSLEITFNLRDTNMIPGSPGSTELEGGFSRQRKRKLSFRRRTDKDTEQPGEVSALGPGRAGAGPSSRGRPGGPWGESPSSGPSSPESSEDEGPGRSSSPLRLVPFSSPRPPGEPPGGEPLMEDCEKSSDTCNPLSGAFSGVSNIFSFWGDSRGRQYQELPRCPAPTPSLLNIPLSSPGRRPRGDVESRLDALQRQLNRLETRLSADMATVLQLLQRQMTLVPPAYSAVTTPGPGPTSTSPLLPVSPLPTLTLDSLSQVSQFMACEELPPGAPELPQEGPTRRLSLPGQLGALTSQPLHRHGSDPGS

CCCOC(=O)c1ccccc1C(=O)OCCC
inactive: Potency [1] | Potency [2] | activation [3] -0.812% and -1.55% | Potency [4] | outcome [5] | Potency [6] | activation [7] -1.57% and -0.202% | max response [8] -3.23% and -0.333% | Potency [9] | outcome [10] | Potency [11] | max response [12] 2.53% and -0.566% | max response [13] -2.21% and -12.8% | Potency [14] | Potency [15] | Potency [16] | activation [17] -6.75% [at 17.1 µM, percent relative to cAMP agonist control] | activity change, negative = inhibition [18] -25.7% [at 12.7 µM] | activity change, negative = inhibition [19] -2.66% [at 30.8 µM] | activation [20] 23.9% [at 30.8 µM] | max response [21] 4.44% and -1.18% | outcome [22]
